# According to PubChem BioAssay (Tox21):
# Records with an inconclusive call do not appear. Active and inactive are the calls of the source. Calls come from the whole dose curve.
# Assay: qHTS assay to identify small molecule agonists of the endoplasmic reticulum stress response signaling pathway - cell viability counter screen (AID 1159517); note: nearly all actives have a fitted effect of over 50% in size
# Conditions: ESRE-bla HeLa viability, CellTiter-Glo luminescence, 5 h; series mostly up to 61 µM
# Excerpt: U.S. Tox21 Program National Center for Advancing Translational Sciences [NCATS] NIH Chemical Genomics Center [NCGC] U.S. Environmental Protection Agency [EPA] National Institutes of Environmental Health Sciences [NIEHS] National Toxicology Program [NTP] U.S. Food and Drug Administration [FDA] Tox21 Assay Overview: Endoplasmic Reticulum (ER) plays an important role in cellular signaling, protein folding/maturation, stress response, lipid biosynthesis, calcium storage and release etc. Under stress conditions, proteins in ER misfold or unfold, and leading to the expression of ER stress responsive genes. ER stress has been associated with a variety of pathophysiological conditions such as cancer, inflammation, neurodegenerative diseases, diabetes, ischemic heart disease etc. To identify the compounds that induce ER stress response, an ER stress reporter cell line, CellSensor ESRE-bla HeLa (Life Technologies, Carlsbad, CA) containing a beta-lactamase reporter gene under control of the Endoplasmic reticulum Stress Response Element (ESRE) was used to screen Tox21 10K compound library. The cytotoxicity of the Tox21 compound library against the ESRE-bla HeLa cell line was tested in parallel by measuring cell viability using the CellTiter-Glo assay in the same wells.
# Tox21 Assay Protocol Summary: ESRE-bla HeLa cells were dispensed at 1,500 cells/6 uL of assay medium per well into black wall/clear-bottom 1536-well plates using a Multidrop Combi (ThermoFisher Scientific, Waltham, MA) dispenser. After the assay plates were incubated at 37 C and 5% CO2 for an overnight, 23 nL of compounds dissolved in DMSO, positive controls or DMSO only was transferred to the assay plate by a Pintool station (Kalypsys, San Diego, CA). The assay plates were incubated at 37 C and 5% CO2 for 5 hr. One uL of LiveBLAzer B/G FRET substrate (Life Technologies) was added using a FRD (Flying Reagent Dispenser, Aurora Discovery, San Diego, CA) and the plates were incubated at room temperature for 2 hr. Fluorescence intensity (405 nm excitation, 460 nm and 530 nm emissions) was measured using an Envision plate reader (PerkinElmer, Shelton, CT). For cytotoxicity, 4 ul/well of CellTiter-Glo reagent was added into the assay plates using an FRD. After 30 min incubation at room temperature, the luminescence intensity was measured using a ViewLux plate reader (PerkinElmer).
row,SMILES,outcome
1,NC1CCN(c2nc3c(cc2F)c(=O)c(C(=O)O)cn3-c2ccc(F)cc2F)C1 (stereo not given),inactive
2,c1ccc(OCc2ccc(CCCN3CCOCC3)cc2)cc1,inactive
3,NCCCOCCOCCOCCCN,inactive
4,CC(=O)O[C@H]1C[C@@H]2CC[C@@H]3[C@H](CC[C@@]4(C)[C@H]3C[C@H]([N+]3(C)CCCCC3)[C@@H]4OC(C)=O)[C@@]2(C)C[C@@H]1N1CCCCC1,inactive
5,CC(C)NCC(O)c1cc(O)cc(O)c1 (stereo not given),inactive
6,O=C(O)C(c1ccc(Cl)cc1)c1ccc(Cl)cc1,inactive
7,CC[C@@H]1C[C@H](N(Cc2cc(C(F)(F)F)cc(C(F)(F)F)c2)C(C)=O)c2cc(C(F)(F)F)ccc2N1C(=O)OC(C)C,inactive
8,COc1ccccc1OC(=O)Oc1ccccc1OC,inactive
9,CC(=O)/C(C)=C/C1C(C)=CCCC1(C)C (stereo not given),inactive
10,CC(=O)NCCCS(=O)(=O)O,inactive
11,C[C@H](CCC(=O)O)[C@H]1CC[C@H]2[C@@H]3[C@H](O)C[C@@H]4C[C@H](O)CC[C@]4(C)[C@H]3CC[C@]12C,inactive
12,Cc1ccccn1,inactive
13,CCc1nn(C2CCCCC2)c2cc(C3(C#N)CCC(C(=O)O)CC3)ccc12 (stereo not given),inactive
14,CCCCCCCCCCCCCCC1CO1 (stereo not given),inactive
15,CCCOc1ccc2nc(NC(=O)OC)[nH]c2c1,inactive
16,c1ccc(-c2nc[nH]c2-c2ccccc2)cc1,inactive
17,CN(C)CC[C@@H](c1ccc(Br)cc1)c1ccccn1,inactive
18,SC1CCCC1,inactive
19,FC(F)(F)C(F)(F)C(F)(F)C(F)(F)C(F)(F)C(F)(F)CCI,inactive
20,CC(C)(C)C(=O)OCOP(=O)(COCCn1cnc2c(N)ncnc21)OCOC(=O)C(C)(C)C,inactive

row,SMILES,outcome
1,O=C1Nc2cc(Cl)ccc2Oc2ccccc21,inactive
2,C1CCC2OC2C1 (stereo not given),inactive
3,CN1CCC[C@@H]1c1cccnc1,inactive
4,Cc1occc1S,inactive
5,CCCCCCCCCCCCC(=O)O,inactive
6,CCOc1ccc(NC(=O)CC(C)=O)cc1,inactive
7,CCCCC(CC)COCCCN (stereo not given),inactive
8,Cc1cc(NC(=O)C(=O)O)cc(C)c1Oc1ccc(O)c2c1CCC2,inactive
9,CCCCCCCCC(CO)CCCCCC (stereo not given),inactive
10,CCCCCCc1ccc(N)cc1,inactive
11,Cc1cc(CC(=O)O)c(C)n1-c1ccc(Cl)cc1,inactive
12,CN1CCC(OC(c2ccccc2)c2ccccc2)CC1,inactive
13,O=C(O)/C=C/c1cnc[nH]1,inactive
14,CCN(CC)CCOc1ccc2c(c1)C(=O)c1cc(OCCN(CC)CC)ccc1-2,inactive
15,Cn1c(NCCN(CCO)CCCc2ccc([N+](=O)[O-])cc2)cc(=O)n(C)c1=O,inactive
16,Cc1ccc2c(ccc3ccccc32)c1,inactive
17,COCCOCCOCCOCCOC,inactive
18,CCCCCCOC(=O)CCC,inactive
19,CC(C)(C)c1ccc(OCC2CO2)cc1 (stereo not given),inactive
20,CC(=O)OCCc1ccccc1,inactive
